Test system: Vero E6 infected with SARS-CoV-2
Experiment: inhibition of SARS-CoV-2 cytopathic effect; higher = more antiviral protection, active = above 15
Details: 48 h

Measured: inhibition of SARS-CoV-2 cytopathic effect

NC(=O)N1C(=O)/C(=C(\O)c2cccs2)c2cc(Cl)ccc21 [tenidap]
inactive: 1 nM 1.19% | 8.33 nM 1.1% | 100 nM 0.33% | 833.33 nM 1.99% | 10000 nM -5.52%

C[C@@H]1c2ccccc2CN1CC1=NCCN1 (racemic)
inactive: 1 nM -1.04% | 8.33 nM -0.79% | 100 nM -0.96% | 833.33 nM 1.02% | 10000 nM -0.71%

CC(C)(CO)Cc1cc(C(C)(C)C)c(O)c(C(C)(C)C)c1
inactive: 1 nM -1.21% | 8.33 nM -2.15% | 100 nM 1.59% | 833.33 nM 4.34% | 10000 nM -0.79%

Nc1nnc(-c2cccc(Cl)c2Cl)c(N)n1 [lamotrigine]
inactive: 1 nM -2.3% | 8.33 nM -2.08% | 100 nM -1.73% | 833.33 nM -0.07% | 10000 nM 0.08%

C1COC(NC(C2CC2)C2CC2)=N1 [rilmenidine]
inactive: 1 nM 2.93% | 8.33 nM 3.39% | 100 nM -2.62% | 833.33 nM -3.95% | 10000 nM -6.59%

C[N+]1(C)CCC(=C(c2ccccc2)c2ccccc2)CC1 [diphemanil]
inactive: 1 nM -0.26% | 8.33 nM -0.4% | 100 nM -0.53% | 833.33 nM 2.17% | 10000 nM 2.09%

CO[C@@H]1COCC[C@@H]1N[C@@H]1CC[C@@](C(=O)N2CCc3ncc(C(F)(F)F)cc3C2)(C(C)C)C1
inactive: 1 nM 0.39% | 8.33 nM -0.35% | 100 nM 0.03% | 833.33 nM -0.05% | 10000 nM -5.58%

O=C(/C=C/c1ccc(O)c(O)c1)O[C@H](Cc1ccc(O)c(O)c1)C(=O)O [rosmarinic-acid]
inactive: 1 nM 2.8% | 8.33 nM 3.5% | 100 nM 2.25% | 833.33 nM 3.06% | 10000 nM 3.05%

COc1ccccc1N1CCN(CCN(C(=O)C2CCCCC2)c2ccccn2)CC1
inactive: 1 nM -3.64% | 8.33 nM -4.61% | 100 nM -0.56% | 833.33 nM 3.47% | 10000 nM -0.29%

COc1cccc(Nc2ncnn3ccc(CN4CC[C@@H](N)[C@H](O)C4)c23)c1
inactive: 1 nM -0.26% | 8.33 nM 0.1% | 100 nM -6.81% | 833.33 nM -16.4% | 10000 nM -22.6%

N=C(N)NCCC[C@H](N)C(=O)O [L-arginine]
inactive: 1 nM 2.26% | 8.33 nM 3.4% | 100 nM -3.93% | 833.33 nM 1.97% | 10000 nM 1.83%

NS(=O)(=O)c1cc2c(cc1C(F)(F)F)NCNS2(=O)=O [hydroflumethiazide]
inactive: 1 nM 0.67% | 8.33 nM 2.12% | 100 nM 1.79% | 833.33 nM 0.37% | 10000 nM 0.46%

CCN(CCCOc1ccc2c(Nc3cc(CC(=O)Nc4cccc(F)c4)[nH]n3)ncnc2c1)CCOP(=O)(O)O [barasertib]
inactive: 1 nM -0.38% | 8.33 nM 0.9% | 100 nM -1.02% | 833.33 nM -2.03% | 10000 nM -4.38%

COC1=CC(=O)C[C@@H](C)[C@]12Oc1c(Cl)c(OC)cc(OC)c1C2=O [griseofulvin]
inactive: 1 nM 1.17% | 8.33 nM 0.82% | 100 nM 0.95% | 833.33 nM 2.52% | 10000 nM 1.84%

CNC(=S)C1(c2ccccn2)CCCS1 (stereo not given) [picartamide]
inactive: 1 nM -4.38% | 8.33 nM 0.23% | 100 nM -0.26% | 833.33 nM 2.39% | 10000 nM 6.75%

S=P(N1CC1)(N1CC1)N1CC1 [thiotepa]
inactive: 1 nM -0.94% | 8.33 nM 1.88% | 100 nM 0.45% | 833.33 nM -0.47% | 10000 nM 2.21%

COc1cc([S+](C)[O-])ccc1-c1nc2cccnc2[nH]1 (stereo not given) [sulmazole]
inactive: 1 nM -0.6% | 8.33 nM 3.93% | 100 nM 0.23% | 833.33 nM -1.34% | 10000 nM -0.68%

Cc1sc(N)c(C(=O)c2cccc(C(F)(F)F)c2)c1C
inactive: 1 nM 1.09% | 8.33 nM -1.79% | 100 nM -3.31% | 833.33 nM -3.27% | 10000 nM -2.62%

C=C1C(=O)O[C@@H]2[C@H]3O[C@]3(C)CC/C=C(\C)CC[C@@H]12 [parthenolide-(alternate-stereo)]
active: 10000 nM 23.8%
inactive: 1 nM 0.91% | 8.33 nM -1.19% | 100 nM -2.99% | 833.33 nM 2.8%

— the supplement of paper PMC13380429
